Screening results: PubChem BioAssay, National Center for Advancing Translational Sciences (NCATS)
Hits are enriched below; roughly 3% of the tested compounds scored in any of these assays.
ALOX12 inh: blocks human arachidonate 12S-lipoxygenase; purified 12hLO, xylenol orange hydroperoxide absorbance; P18054; Potency, µM (highest dose often 108 µM), actives largely listed as inhibitors; 580,000 tested, 1.1% active
Target sequence (P18054 whole entry, looked up): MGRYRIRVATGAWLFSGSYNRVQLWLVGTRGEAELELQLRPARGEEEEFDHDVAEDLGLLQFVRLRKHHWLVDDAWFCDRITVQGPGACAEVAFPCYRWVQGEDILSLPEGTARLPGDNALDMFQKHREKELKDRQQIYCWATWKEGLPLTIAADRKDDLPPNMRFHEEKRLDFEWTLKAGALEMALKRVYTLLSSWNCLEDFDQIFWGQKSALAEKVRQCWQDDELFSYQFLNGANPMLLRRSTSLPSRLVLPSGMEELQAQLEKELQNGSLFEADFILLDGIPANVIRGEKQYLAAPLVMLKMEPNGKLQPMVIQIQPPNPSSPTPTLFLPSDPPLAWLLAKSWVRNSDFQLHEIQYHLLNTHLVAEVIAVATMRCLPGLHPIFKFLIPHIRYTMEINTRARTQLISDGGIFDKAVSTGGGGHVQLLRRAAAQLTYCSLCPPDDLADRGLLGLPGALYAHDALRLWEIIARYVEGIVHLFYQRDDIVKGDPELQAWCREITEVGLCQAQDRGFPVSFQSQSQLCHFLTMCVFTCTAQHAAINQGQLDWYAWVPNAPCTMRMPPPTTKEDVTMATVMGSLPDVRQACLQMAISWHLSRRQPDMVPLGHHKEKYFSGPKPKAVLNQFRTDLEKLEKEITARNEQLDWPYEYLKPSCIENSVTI
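Purified human 12hLO at 150 nM in 25 mM Hepes, 0.01% Triton X-100, pH 7.0, preincubated 15 min at room temperature with compound. Reaction started with 40 uM arachidonic acid, 30 min at room temperature. Hydroperoxide measured by Fe-xylenol orange, 573/405 nm absorbance ratio.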
KAT2A inh: blocks human GCN5L2 histone acetyltransferase | Q92830 | GCN5L2 HAT assay, ThioGlo1 CoA-SH fluorescence | Potency, µM (series often up to 58.9 µM), hits mostly inhibitors | 390,000 tested, 0.21% active | AID 504327
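GCN5L2 (20 nM) in 50mM HEPES pH 7.5, 0.1mM EDTA, 0.01% Tween-20 preincubated 15 min with compounds at room temperature. Reaction started with H3(1-25) 75uM, acetyl-CoA 70uM, ThioGlo1 50uM; CoA-thiol fluorescence (Ex340/Em540) read at 0 and 20 min.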
PLK1 PBD block: inhibitors of human PLK1 polo-box domain binding; AID 720504; 360,000 tested, 2.8% active; Potency, µM, hits mostly inhibitors; P53350; Plk1 PBD binding of FITC phosphopeptide, fluorescence polarization; also: series mostly up to about 57 µM; nearly all actives have a fitted effect of over 65% in size
VDR inh: blocks the human vitamin D receptor. 400,000 tested, 0.93% active. AID 504847. Potency, µM, hits mostly inhibitors. VDR-SRC2-3 peptide fluorescence polarization, 2 h. P11473
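Two reagent solutions held at 4 deg C in the dark were dispensed, compounds pinned at 23 nl, and the mixture incubated 2 h at room temperature. Read-out: fluorescence polarization of VDR–SRC2-3 peptide binding.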
Hits are given with their value; n = inactive; u = inconclusive; x = not tested or not shown; ! = not active in a repeat; [ ] = another dose, or the depositor's remark. Calls follow the shape of the dose curve; as a rule, active = well fitted curve in the direction sought with a large enough effect; inconclusive = small, poorly fitted or top-dose-only effect, or another doubt; inactive = no such curve, though single readings can be large; an effect the other way counts as inactive or inconclusive.

SMILES | ALOX12 inh | KAT2A inh | PLK1 PBD block | VDR inh
COc1ccc(N(Cc2cccs2)C(=O)Nc2cccc(Cl)c2)cc1 | 16µM | n | x | n
Cc1cccc(CN2CCCC3(CCN(c4cc(C)c5ccccc5n4)C3)C2=O)c1 (stereo not given) | n | x | x | x
CC(C)Cn1c(-c2ccccc2F)n[nH]c1=S | 25.1µM | n | n | n
COc1cccc(/C=C/C(=O)OCC(=O)NCCC2=CCCCC2)c1 | n | n | 8.44µM | u
CCCCN(CC)C(=O)c1cc2c(=O)n3cccc(C)c3nc2s1 | n | n | 17µM | n
S=C(NCc1ccc(Cl)cc1)Nc1ccc(Cl)cc1Cl | n | n | n | n
c1csc(CNc2ncncc2-c2ccc3c(c2)OCO3)c1 | 28µM | n | x | n
S=C(NCCc1ccccc1)N/N=C/c1cccc(Cl)c1Cl | 50µM | n | n | n
O=C(O)C(S)C(S)C(=O)O (stereo not given) | x | x | 8.44µM | u
CCN1CCN(S(=O)(=O)c2ccc(S(=O)(=O)N(CC)Cc3ccccc3)cc2)CC1 | 1.4µM | n | n | n
Cc1nc(C)c(-c2csc(Nc3ccc(O)cc3C)n2)s1 | u | n | 27µM | n
CC(C)NC(=O)c1cc2ccccc2o1 | n | n | n | n
Cc1c(C)c2cc(Cl)c(O)c(CN3CCCC(C)C3)c2oc1=O (stereo not given) | n | u | n | n
CCc1nc(N2CCCC(C)C2)c2oc3ccccc3c2n1 (stereo not given) | n | n | 15µM | u
Cc1ccccc1CCNC(=O)Cn1cc(C(N)=O)c2ccccc21 | n | x | x | x
O=c1cc(-c2ccc(OCc3ccccc3)cc2)oc2cc(OCc3ccccc3)cc(OCc3ccccc3)c12 | 35µM | n | u | n
CC(/C=C1\SC(=S)N(NC(=O)c2ccc(O)cc2)C1=O)=C\c1ccccc1 | n | n | n | n
Cc1ccc(-n2cccc2/C=C2\C(=N)N3N=C(c4ccco4)SC3=NC2=O)cc1 | n | u | 30µM | n
C[C@@H](N)C(=O)O | u | n | x | n
COc1ccc(OC)c(C2C(C(=O)c3ccc(C)o3)=C(O)C(=O)N2c2cc(C)on2)c1 (stereo not given) | u | n | 24µM | u
CCCCN(Cc1ccccc1)c1ccc(C(=O)O)cc1NS(=O)(=O)c1ccc(C)c(C)c1 | 8.9µM | x | x | x
Cc1ccc(NC(=O)C2CCN(c3cnc4ccccc4n3)CC2)c(C)c1 | n | x | x | x
Cc1noc(C)c1-c1cc2c(cc(C)n2CCN(C)C)c(-c2ccccc2O)n1 | 79µM | x | x | x
COC(=O)CCCN(C)C(=O)c1cc(-c2ccncc2)nc2ccccc12 | n | x | x | x
COc1cc(Nc2nc3ccccc3nc2C(=O)OC(C)C)cc(OC)c1 | 6.31µM | x | x | x
SMILES | ALOX12 inh | KAT2A inh | PLK1 PBD block | VDR inh
CN1/C(=N\O)c2cccc3cccc1c23 | u | n | 27µM | u
CCOc1ncccc1C(=O)N1CCN(c2cccc(C)c2C)CC1 | n | n | n | n
C=CCOc1ccc(NC(=O)C(C)Oc2ccccc2)cc1 (stereo not given) | n | x | x | x
C=CCNc1nc2c(c(=O)[nH]c(=O)n2C)n1CCCC | n | x | x | x
CCc1ccc2c(CN3CCC4(CC3)OCCO4)cc(=O)oc2c1 | n | x | x | x
CCCCN1C(=O)C(O)=C(C(C)=O)C1c1ccccc1 (stereo not given) | x | n[0.501 µM] | n | n
NC(=O)CC[C@H](NC(=O)c1ccc(F)cc1)C(=O)OCC(=O)NCc1ccc(F)cc1 | n | n | u | 71µM
CCOC(=O)Nc1ccc(NS(=O)(=O)c2ccc(F)cc2C)cc1 | 25µM | x | x | x
N#CC(C(=O)CCc1ccccc1)C(=O)NC1CCCCC1 (stereo not given) | n | x | x | x
COc1cc(/C=C2/SC(=S)N(CCC(=O)Nc3ccc(C(=O)O)cc3)C2=O)cc(OC)c1OC | u | u | u | n
Cc1ccc(S(=O)(=O)Nc2ccccc2C(=O)Nc2nc(-c3ccc(F)cc3)cs2)cc1 | u | u | 27µM | n
O=C(Nc1ccnn1C1CCN(Cc2cccc(F)c2F)CC1)c1ccccc1Cl | n | x | x | x
CCCCCC(=O)Nc1cc(S(=O)(=O)N2CCCCC2)ccc1N1CCCCC1 | n | x | n | u
O=C(O)c1ccc2c(=O)n3c(nc2c1)/C(=C/c1cccc(O)c1)CC3 | 7.94µM | n | n | n
CC(C)OC(=O)c1ccc(N2CCN(c3ccc(F)cc3)CC2)nc1 | n | n | 27µM | u
COCCn1c(C)cc(C(=O)CSc2nnc(Nc3ccccc3)s2)c1C | n | x | x | x
O=C(O)COc1ccccc1/C=N/NC(=O)CSc1nc2ccccc2n1Cc1ccccc1Cl | n | n | 60µM | n
CC(=O)Nc1ccc(S(=O)(=O)NC2C3(C)CCC(C3)C2(C)C)cc1 (stereo not given) | 3.2µM | n | n | n
COc1ccccc1-c1cc(-c2ccc(C)cc2)nc(SCc2nnc(-c3ccccc3)o2)c1C#N | n | n | 21µM | u
Cc1ccc(C(=O)C2=C(O)C(=O)N(Cc3cccnc3)C2c2cccc(Oc3ccccc3)c2)o1 (stereo not given) | n | x | n | u
CC(=O)C1=C(C)N=c2s/c(=C/c3ccc4c(c3)OCO4)c(=O)n2C1c1ccc(N(C)C)cc1 (stereo not given) | n | x | 27µM | 32µM
COc1ccccc1C(=O)Nc1sc2c(c1C(N)=O)CCC(C)C2 (stereo not given) | n | x | x | x
S=P(N1CC1)(N1CC1)N1CC1 | n | n | u | 89µM!
CCOC(=O)CC(NCc1ccc(OC)c(OCC)c1)c1ccc(C)cc1 (stereo not given) | n | n | 21.2µM | n
COc1ccccc1CNC(=O)C1CC2Cn3c(nc4cc(Cl)c(Cl)cc43)C2N1C (stereo not given) | 11µM | x | n | n
SMILES | ALOX12 inh | KAT2A inh | PLK1 PBD block | VDR inh
O=C(COC(=O)c1cc(-c2ccco2)nc2ccccc12)NCc1ccccc1 | 10µM | n | n | n
COC(=O)c1ccc(CNC(=O)C2CCC(=O)N(CCCc3ccccc3)C2)cc1 (stereo not given) | n | n | 3.36µM | u
Cc1cccc(C)c1NC(=S)NCCc1ccc(O)c(O)c1 | 35µM | n | n | n
Cc1nc2c3ccccc3nc(NNC(=O)CCC(=O)NCCN3CCN(c4ccccc4F)CC3)n2n1 | x | n | 30µM | n
O=C(NCc1ccccc1)Nc1c(NC2CCCC2)c2ccccc2oc1=O | n | x | x | x
CCOC(=O)C1(C)/C(=N/Nc2ccccc2)C(=O)C(=O)N1c1ccccc1 (stereo not given) | u | n | 23.8µM | u
CCOC(=O)CSc1c(-c2ccc(Cl)cc2)[nH]c2ccccc12 | n | n | 6µM | u
CC(NC(=O)CSc1nncn1-c1ccccc1)c1cccc2ccccc12 (stereo not given) | n | x | x | x
COc1cc(C2CC(=O)Nc3[nH]ncc32)ccc1OCc1ccc(Cl)cc1 (stereo not given) | n | x | x | x
O=C1Nc2ccccc2C1(O)C/C(=N/O)c1ccccc1 (stereo not given) | n | n | 27µM | u
Cc1cccc(-n2c(C)cc(/C=C3\C(=N)N4N=C(CC(C)C)SC4=NC3=O)c2C)c1 | n | n | n | n
Cc1ccc(CN2C(=O)NC3(CCCN(C(=O)c4cc5ccccc5[nH]4)C3)C2=O)cc1 (stereo not given) | 12.6µM | x | x | x
Cc1ccc(NC(=O)Nc2ccccc2OCc2cc(=O)n3cccc(C)c3n2)cc1Cl | n | x | x | x
NS(=O)(=O)c1ccc(CCNC(=O)COc2ccc3ccc(=O)oc3c2)cc1 | n | x | x | x
CCOc1ncccc1C(=O)N1CCN(c2cc(Cl)ccc2C)CC1 | n | n | 21µM | n
CC(=O)Nc1ccc(S(=O)(=O)Nc2nnc(Cc3ccc(Cl)cc3)s2)cc1 | n | n | 26.7µM | n
